Drawing on PubChem BioAssay (EPA / NIEHS), this text covers outcome for 24 compounds.

The structures appear in SMILES notation. The source made the active and inactive calls. Rule for the calls: active = hit-call score of the fitted dose curve at least 0.9, where 1 is the maximum; inactive = score below 0.9.

The experiment in a line: CCTE_Padilla_ZF_Score.Blood_pooling: CCTE's 144 Hour Post-fertilization zebrafish Assay Score for Blood Pooling, Padilla Lab (AID 2284415). The protocol:
CCTE_Padilla_ZF_Phenotype_Score is a whole embryo, multiplexed assay using zebrafish ova exposed for 144 hours post fertilization on a 96-well plate.CCTE_Padilla_ZF_Score.Blood_pooling is one of one assay component(s) measured or calculated from the CCTE_Padilla_ZF_Phenotype_Score assay. It is designed to make measurements of zebrafish development as detected with brightfield microscopy of developing zebrafish embryos.Data from the assay component CCTE_Padilla_ZF_Score.Blood_pooling was analyzed into 1 assay endpoints. This assay endpoint, CCTE_Padilla_ZF_Score.Blood_pooling, was analyzed in the positive analysis fitting direction relative to DMSO as the negative control and baseline of activity. Using a type of viability reporter, gain-of-signal activity can be used to understand changes in developmentals as they relate to the whole embryo. To generalize the intended target to other relatable targets, this assay endpoint is annotated to the zebrafish development intended target family, where the subfamily is swim bladder morphogenesis.
Zebrafish husbandry: Wild type adult zebrafish (Danio rerio; undefined outbred stock obtained from Aquatic Research Organisms, Hampton, NH, 03842) were housed in an AAALAC-approved animal facility at 28C with a 14:10 h light: dark cycle (lights on at 08:30 h). Adult fish (2-3 females per male; density = 15-20 adults per tank) were kept in one of several 9-liter (L) flow-through colony tanks (Aquaneering Inc., San Diego, CA). All adults in a colony tank were placed in a 2 L (static) breeding tank (Aquatic Habitats, Apopka, FL) one hour prior to light onset. Typically, adults from two to three colony tanks were mated on the same day. Two hours after light onset the adults were returned to the colony tank. All embryos were gathered from each breeder tank, pooled, and placed in a 28C water bath for 2 h, followed by two washes with 0.06% bleach (v/v) in 10% Hanks' Balanced Salt Solution (13.7 mM NaCl 0.54 mM KCl, 25 uM Na2HPO4, 130 uM CaCl2 100 um MgSO4 and 420 um NaHCO3,), hereafter referred to as Hanks' solution, for 5 min in order to remove any residual bacteria or fungi. Immediately following washing, the embryos were examined, and healthy embryos were separated from dead or unfertilized eggs and moved into fresh Hanks'. Chemical exposures: Zebrafish embryos were exposed in 96-well plates. Between 6- and 8-hours post fertilization (hpf), healthy embryos (with chorions) were transferred, one embryo per well, into 96 well (0.5 mL) microtiter plates (Cell Culture-Treated, Flat-Bottom Microplate 96 well [Corning Costar, Kennebunk, ME; Cat 09-761-145]) filled with 200 uL of Hanks' solution. A random number generator was used to assign the order in which the rows of embryos were plated in 96 well plates each week. After plating, the embryos were dosed with 0.8 uL of the chemical dosing solution then immediately sealed with AlumaSeal II (Excel Scientific Inc, Victorville, CA) to prevent volatilization of the chemicals, and then placed in a leakproof secondary container. These containers were placed in an incubator maintained on a 14:10 h light: dark cycle at 26C for rearing. On 5 dpf, live larvae were gently moved out of the plate with test chemicals and into a new 96 well mesh plate (Millipore Corp., Bedford, MA) with just the Hanks' solution. Once within the mesh well plate, the animals were rinsed with 400 uL of fresh Hanks' three times, and then the plates were covered with a non-adhesive material (Microseal A, BioRad, Hercules, CA), plate lid added, and then plate sides wrapped in Parafilm (PM992, Bermis Company, Neenah, WI), and returned to the incubator. […]
Turning to `O=P(O)(O)CCC(F)(F)C(F)(F)C(F)(F)C(F)(F)C(F)(F)C(F)(F)F`, the compound was classed as inactive.

On to `O=P(O)(O)CCC(F)(F)C(F)(F)C(F)(F)C(F)(F)C(F)(F)C(F)(F)C(F)(F)C(F)(F)F`, for which the result was inactive.

In the case of `FCOC(C(F)(F)F)C(F)(F)F`, the outcome was inactive.

Take `FC(F)(F)N1C(F)(F)C(F)(F)OC(F)(F)C1(F)F`: the compound was classed as inactive.

For the compound `NC(C(F)(F)F)C(F)(F)F`, the result was inactive. For `FC(F)(F)C1(F)C(F)(F)C(F)(F)C(F)(F)C1(F)F`, the call was inactive. Consider `CN(CCO)S(=O)(=O)C(F)(F)C(F)(F)C(F)(F)C(F)(F)C(F)(F)C(F)(F)C(F)(F)C(F)(F)F`, for which the outcome was inactive. With `FC1(F)C=CC(F)(F)C1(F)F`, the result was inactive. Take `O=C(O)CCC(F)(F)C(F)(F)C(F)(F)C(F)(F)C(F)(F)C(F)(F)F`: the compound was called inactive. With `O=C(O)C(F)(F)OC(F)(F)C(F)(F)OC(F)(F)C(F)(F)OC(F)(F)C(F)(F)C(F)(F)C(F)(F)F` the entry was “inactive”; with `COC(=O)C(F)(F)C(F)(F)C(F)(F)C(F)(F)C(F)(F)F`, “inactive”; with `O=C1OC(=O)C(F)(F)C1(F)F`, “inactive”. With `OCC(F)(F)C(F)(F)C(F)(F)C(F)(F)C(F)(F)C(F)(F)C(F)(F)C(F)(F)C(F)(F)C(F)(F)C(F)(F)F` the entry was “inactive”; with `O=C(O)CCC(F)(F)C(F)(F)C(F)(F)C(F)(F)C(F)(F)F`, “inactive”. For the compound `O=C(CC(=O)C(F)(F)C(F)(F)C(F)(F)F)c1cccs1`, the result was inactive.

Consider `C=CC(=O)OCCC(F)(F)C(F)(F)C(F)(F)C(F)(F)C(F)(F)C(F)(F)C(F)(F)C(F)(F)F`, for which the compound was classed as inactive. Next, `FC(F)=C(F)C(F)(F)C(F)(F)C(F)(F)C(F)F`: “inactive”. For the compound `O=C(F)C(F)(F)C(F)(F)C(F)(F)C(=O)F`, the compound was classed as inactive.

With `O=CC(F)(F)C(F)(F)C(F)(F)F`, the compound was classed as inactive. Turning to `O=C(OC(=O)C(F)(F)C(F)(F)F)C(F)(F)C(F)(F)F`, the outcome was inactive. On to `FC(F)(F)C1(F)C(F)(F)C(F)(F)C(F)(F)C(F)(C(F)(F)F)C1(F)F` (centres undefined), for which the compound was called inactive. Next, `FC(OC(F)(F)C(F)(F)C(F)(F)F)C(F)(F)F` (centres undefined): “inactive”; `O=CC(F)(F)C(F)(F)C(F)(F)C(F)F`: “inactive”. With `C=CC(F)(F)C(F)(F)C(F)(F)C(F)(F)F` the entry was “inactive”.
